A short description of experiment [1]: Nuclear factor erythroid 2-related factor 2/antioxidant responsive element (Nrf2/ARE) small molecule agonists: qHTS cell viability counter screen in human keratinocytes (AID 1919968; active = well fitted curve in the direction sought with a large enough effect in the repeat runs; an effect the other way counts as inactive or inconclusive; also: nearly all actives have a fitted effect of over 55% in size). The method in brief: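 KeratinoSens HaCaT cells, 1,500/well, preincubated 5 h, then exposed to compounds in DMSO for 23 h at 37 C/5% CO2. Viability read as CellTiter-Fluor fluorescence after 1 h, in the same wells as the ARE-luciferase read.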
On the technique in general: qHTS replaces the single test concentration by a dilution series.

Experiment [2] in a line: Nuclear factor erythroid 2-related factor 2/antioxidant responsive element (Nrf2/ARE) small molecule agonists: luciferase reporter gene qHTS assay in human keratinocytes (AID 1919969). Also: nearly all actives have a fitted effect of over 35% in size. Also: potency is read from the fitted curve at half-maximal effect. In general terms: In a reporter assay the amount or activity of a reporter protein is the signal.
Experiment [3] deals with Gonadotropin-releasing hormone receptor (Homo sapiens) (UniProt P30968). As to the kind of experiment: Human gonadotropin-releasing hormone receptor (GnRHR) small molecule agonists, calcium flux assay in GnRHR-HEK293 cells (AID 1920063). Also: nearly all actives have a fitted effect of over 35% in size. Put shortly: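 HEK293 cells stably expressing human GnRHR were dye-loaded for 1 h at 37 C. Compound was added in agonist mode and fluorescence (Ex/Em 480/540) recorded kinetically for 3 min. Fifteen concentrations, triplicates.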
Gonadotropin-releasing hormone receptor (Homo sapiens), sequence (P30968 whole entry, looked up): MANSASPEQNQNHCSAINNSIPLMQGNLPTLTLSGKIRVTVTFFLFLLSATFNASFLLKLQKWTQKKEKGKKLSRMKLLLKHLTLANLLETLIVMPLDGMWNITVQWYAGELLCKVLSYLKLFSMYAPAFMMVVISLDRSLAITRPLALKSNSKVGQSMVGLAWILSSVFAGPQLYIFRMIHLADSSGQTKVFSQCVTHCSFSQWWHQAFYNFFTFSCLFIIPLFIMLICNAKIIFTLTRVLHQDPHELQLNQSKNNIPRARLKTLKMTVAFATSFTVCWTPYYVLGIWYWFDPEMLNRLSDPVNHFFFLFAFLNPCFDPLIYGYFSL

Experiment [4] has as its target KiSS-1 receptor (Homo sapiens) (UniProt Q969F8). Put plainly: Human kisspeptin (KISS1R) small molecule agonists, calcium flux assay in KISS1R-HEK293 cells (AID 1920064; active = well fitted curve in the direction sought with a large enough effect in the repeat runs; an effect the other way counts as inactive or inconclusive). Put shortly: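 HEK293 cells stably expressing human KISS1R were loaded with calcium dye for 1 h at 37 C, then given compound; fluorescence (Ex/Em 480/540) was read kinetically for 3 min. Fifteen concentrations, triplicate.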
(Calcium assays in cells follow changes in intracellular calcium, usually with a dye or a luminescent sensor.)

The nature of experiment [5]: G protein-coupled receptor (GPCR) small molecule agonists, calcium flux assay: HEK293 wild type cell line counter screen (AID 1920065). The method in brief:
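Wild-type HEK293 cells plated 18 h, loaded with calcium dye 1 h at 37 C, then compounds added in agonist mode (ATP as positive control). Kinetic fluorescence Ex/Em 480/540 recorded 3 min at 1 sec intervals; 15 concentrations, triplicate.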

Experiment [6] is described as follows: p53 small molecule agonists, cell-based qHTS assay with human liver microsomes (AID 1963577).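 Also: p53 response element beta-lactamase reporter cells with liver microsomes plus NADPH.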 Put shortly:
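Steps: plate p53RE-bla cells, incubate 5 h at 37 C; add compound in DMSO; add microsomes (0.5 mg/mL final) and NADPH (0.5 mg/mL final); incubate 16 h at 37 C; add LiveBLAzer, 2 h RT; read fluorescence.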

Experiment [7] is described as follows: p53 small molecule agonists, cell-based qHTS assay with rat liver microsomes (AID 1963578). Put shortly: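 Metabolic activation is supplied by rat liver microsomes with NADPH (each 0.5 mg/mL final). p53RE-bla cells incubate with compound 16 h at 37 C; reporter activity is measured by LiveBLAzer fluorescence.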
Experiment [8] is described as follows: p53 small molecule agonists, cell-based qHTS assay with human liver microsomes: qHTS cell viability counter screen (AID 1963579). Also: nearly all actives have a fitted effect of over 45% in size. Put shortly: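 After the 460/530 nm beta-lactamase read, CellTiter-Glo was added to the same wells and luminescence measured after 30 min at room temperature, giving viability of p53RE-bla cells treated 16 h with compounds plus microsomes and NADPH.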

The nature of experiment [9]: p53 small molecule agonists, cell-based qHTS assay with rat liver microsomes: qHTS cell viability counter screen (AID 1963580). Also: nearly all actives have a fitted effect of over 45% in size. The method in brief:
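p53RE-bla HCT-116 cells (4,000/well) rested 5 h at 37 C, then given Tox21 compounds in DMSO with rat liver microsomes (0.5 mg/mL final) plus NADPH (0.5 mg/mL final) for 16 h at 37 C. Viability read by CellTiter-Glo luminescence after 30 min at room temperature.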

A short description of experiment [10]: p53 small molecule agonists, cell-based qHTS assay: qHTS cell viability counter screen (AID 1963581). Also: nearly all actives have a fitted effect of over 45% in size. Put shortly:
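p53RE-bla HCT-116 cells, compounds added 5 h after plating and incubated 16 h at 37 C. Cytotoxicity measured in the same wells as intracellular ATP by CellTiter-Glo luminescence after 30 min at room temperature.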

Experiment [11] can be described thus: p53 small molecule agonists, cell-based qHTS assay (AID 1963582; active = well fitted activation curve with a large enough effect in the signal ratio in the repeat runs, not every such curve was filed as active; the % refers to the signal ratio). The method in brief:
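p53RE-bla reporter cells, compounds added in DMSO after 5 h plating, incubated 16 h at 37 C. Beta-lactamase read via 2 h room-temperature LiveBLAzer B/G FRET substrate, fluorescence intensity.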

The target in experiment [12] is 5-hydroxytryptamine receptor 2A (Homo sapiens) (UniProt P28223). Put plainly: 5-hydroxytryptamine receptor 2A (HTR2A) small molecule antagonists, cell-based qHTS assay (AID 1963586). Also: nearly all actives have a fitted effect of over 45% in size. The method in brief: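 Antagonist-mode intracellular calcium assay: DOI (4 nM) added after 5 min compound pre-incubation at room temperature to dye-loaded HTR2A-CHO cells. Fluorescence followed for 3 min, sampled every second.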
5-hydroxytryptamine receptor 2A (Homo sapiens), sequence (P28223 whole entry, looked up): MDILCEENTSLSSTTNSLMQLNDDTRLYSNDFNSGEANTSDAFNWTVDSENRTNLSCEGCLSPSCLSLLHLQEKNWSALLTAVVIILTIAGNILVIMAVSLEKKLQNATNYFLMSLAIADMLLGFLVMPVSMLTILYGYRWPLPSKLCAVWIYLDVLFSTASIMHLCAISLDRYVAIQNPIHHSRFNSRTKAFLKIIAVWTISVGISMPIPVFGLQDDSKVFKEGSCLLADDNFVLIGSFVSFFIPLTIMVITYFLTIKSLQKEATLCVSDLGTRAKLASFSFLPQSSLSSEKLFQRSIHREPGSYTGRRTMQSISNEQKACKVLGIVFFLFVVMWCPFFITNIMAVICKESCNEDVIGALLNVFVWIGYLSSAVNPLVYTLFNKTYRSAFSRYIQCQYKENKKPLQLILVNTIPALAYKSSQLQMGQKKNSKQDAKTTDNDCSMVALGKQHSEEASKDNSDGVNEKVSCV

For experiment [13] the target is unchanged. As to the kind of experiment: 5-hydroxytryptamine receptor 2A (HTR2A) small molecule agonists, cell-based qHTS assay (AID 1963587). Also: nearly all actives have a fitted effect of over 30% in size. Put shortly: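 HTR2A-CHO cells, plated 18 h at 37 C/5% CO2, dye-loaded 1 h at 37 C; compounds in DMSO added by pin tool (agonist mode). Intracellular calcium flux read as kinetic fluorescence on FDSS over 2 min at 1 s intervals.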

For experiment [14], the target named is Muscarinic acetylcholine receptor M1 (Homo sapiens) (UniProt P11229). Put plainly: Cholinergic receptor muscarinic 1 (CHRM1) small molecule antagonists, cell-based qHTS assay (AID 1963588). Also: nearly all actives have a fitted effect of over 40% in size. Put shortly:
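CHRM1-CHO calcium-flux assay, antagonist mode. Cells were seeded 18 h, dye-loaded 1 h at 37 C and given compound for 5 min at RT, then acetylcholine was added at 50nM. FDSS fluorescence was read 3 min; 15 concentrations, three runs.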

Experiment [15] has the same target. As to the kind of experiment: Cholinergic receptor muscarinic 1 (CHRM1) small molecule agonists, cell-based qHTS assay (AID 1963589). Also: nearly all actives have a fitted effect of over 35% in size. The method in brief:
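CHO cells stably expressing human CHRM1 were loaded with calcium dye for 1 h at 37 C, then compound was added in agonist mode. Intracellular calcium fluorescence was followed kinetically at 1 s intervals. Fifteen concentrations were tested in three independent runs.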

Experiment [16] in a line: cAMP Responsive Elements (CRE) small molecule agonists, cell-based qHTS assay (AID 1963590). Put shortly:
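CRE-bla HEK 293T cells, 2,000/well in DMEM with 10% dialyzed FBS and 25 mM HEPES, pre-incubated 18 h at 37 C, then exposed to compound 3 h at 37 C. Beta-lactamase reporter read with LiveBLAzer B/G FRET substrate after 2 h at room temperature.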

Experiment [17] can be described thus: cAMP Responsive Elements (CRE) small molecule antagonists, cell-based qHTS assay (AID 1963591; active = well fitted inhibition curve with a large enough effect in the signal ratio in the repeat runs, not every such curve was filed as active; the % refers to the signal ratio). The method in brief: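 CRE-bla HEK293T cells plated 18 h, then given compound plus NKH477 at 0.25 uM final for 3 h at 37C. Beta-lactamase reporter read with LiveBLAzer B/G FRET substrate after 2 h at room temperature.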
Experiment [18] addresses Beta-2 adrenergic receptor (Homo sapiens) (UniProt P07550). Put plainly: Adrenergic beta2 receptor (ADRB2) small molecule antagonists, cell-based qHTS assay (AID 1963592). Also: series mostly up to about 92 µM; nearly all actives have a fitted effect of over 50% in size. The method in brief: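 Cells (CHO, stable ADRB2 overexpression) incubated 18-20hr at 37C; compounds added from DMSO; agonist mix (1nM isoproterenol, 100uM IBMX, 25uM Ro-20-1724) added; 0.5hr RT; d2-cAMP and anti-cAMP-cryptate added; 1hr RT; 665/615 nm read.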

The target of experiment [19] is D(2) dopamine receptor (Homo sapiens) (UniProt P14416). As to the kind of experiment: Dopamine D2 receptor (DRD2) small molecule antagonists, cell-based qHTS assay (AID 1963595; active = well fitted inhibition curve with a large enough effect in the signal ratio in the repeat runs, with a control signal flat; the % refers to the signal ratio). The method in brief:
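Human DRD2 antagonist qHTS measuring cAMP by HTRF. The cells are exposed to compound for 10 min, then to NKH477 (200 nM) and quinpirole (12 nM) for 30 min at RT, with Ro20-1724 (0.1 mM) present throughout.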

The target is the same in experiment [20]. As to the kind of experiment: Dopamine D2 receptor (DRD2) small molecule agonists, cell-based qHTS assay (AID 1963594). Also: nearly all actives have a fitted effect of over 35% in size. The method in brief: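 HEK293 cells stably expressing DRD2 were cultured 24 h at 37 C, then given Ro20-1724 (0.1 mM final) and compounds for 10 min at room temperature. NKH477 (200nM) was then added for 30 min. cAMP was read by HTRF.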

The text below walks through data of PubChem BioAssay (Tox21).

Inconclusive results are not listed. Activity calls are given as the source filed them. Unless noted, calls follow the shape of the full dose curve.

Beta-2 adrenergic receptor (Homo sapiens), sequence (P07550 whole entry, looked up): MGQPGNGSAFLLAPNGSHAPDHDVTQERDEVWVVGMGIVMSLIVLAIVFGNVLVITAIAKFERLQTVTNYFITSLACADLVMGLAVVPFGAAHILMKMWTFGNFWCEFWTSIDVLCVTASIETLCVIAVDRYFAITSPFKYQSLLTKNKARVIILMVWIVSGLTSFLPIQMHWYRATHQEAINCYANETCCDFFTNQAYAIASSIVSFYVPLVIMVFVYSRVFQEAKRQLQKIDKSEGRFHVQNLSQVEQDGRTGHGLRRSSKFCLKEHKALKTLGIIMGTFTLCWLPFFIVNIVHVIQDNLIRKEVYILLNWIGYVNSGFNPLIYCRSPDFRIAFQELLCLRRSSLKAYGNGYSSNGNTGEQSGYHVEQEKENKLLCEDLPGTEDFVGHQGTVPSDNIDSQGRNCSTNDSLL
KiSS-1 receptor (Homo sapiens), sequence (Q969F8 whole entry, looked up): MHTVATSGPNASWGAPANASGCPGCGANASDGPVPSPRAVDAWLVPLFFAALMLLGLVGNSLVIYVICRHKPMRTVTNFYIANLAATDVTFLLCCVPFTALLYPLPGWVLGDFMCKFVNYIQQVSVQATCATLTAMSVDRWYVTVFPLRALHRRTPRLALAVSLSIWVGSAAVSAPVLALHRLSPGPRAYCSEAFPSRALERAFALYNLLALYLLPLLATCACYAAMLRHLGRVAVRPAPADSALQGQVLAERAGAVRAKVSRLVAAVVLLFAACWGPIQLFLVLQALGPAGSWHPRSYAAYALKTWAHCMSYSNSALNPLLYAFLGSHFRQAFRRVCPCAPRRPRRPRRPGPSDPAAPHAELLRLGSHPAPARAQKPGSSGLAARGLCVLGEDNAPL
Muscarinic acetylcholine receptor M1 (Homo sapiens), sequence (P11229 whole entry, looked up): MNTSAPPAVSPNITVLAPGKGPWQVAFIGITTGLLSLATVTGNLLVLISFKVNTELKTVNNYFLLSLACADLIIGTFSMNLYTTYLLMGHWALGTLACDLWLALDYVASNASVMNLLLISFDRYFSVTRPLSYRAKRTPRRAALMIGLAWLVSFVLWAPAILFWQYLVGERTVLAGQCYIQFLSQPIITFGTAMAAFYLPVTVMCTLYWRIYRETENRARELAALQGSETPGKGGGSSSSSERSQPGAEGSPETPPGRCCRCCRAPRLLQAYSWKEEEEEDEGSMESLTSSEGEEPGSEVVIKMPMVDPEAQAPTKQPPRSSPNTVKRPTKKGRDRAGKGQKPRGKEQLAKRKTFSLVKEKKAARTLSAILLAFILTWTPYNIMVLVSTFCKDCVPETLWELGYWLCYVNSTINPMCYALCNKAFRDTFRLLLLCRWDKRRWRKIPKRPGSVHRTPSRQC
D(2) dopamine receptor (Homo sapiens), sequence (P14416 whole entry, looked up): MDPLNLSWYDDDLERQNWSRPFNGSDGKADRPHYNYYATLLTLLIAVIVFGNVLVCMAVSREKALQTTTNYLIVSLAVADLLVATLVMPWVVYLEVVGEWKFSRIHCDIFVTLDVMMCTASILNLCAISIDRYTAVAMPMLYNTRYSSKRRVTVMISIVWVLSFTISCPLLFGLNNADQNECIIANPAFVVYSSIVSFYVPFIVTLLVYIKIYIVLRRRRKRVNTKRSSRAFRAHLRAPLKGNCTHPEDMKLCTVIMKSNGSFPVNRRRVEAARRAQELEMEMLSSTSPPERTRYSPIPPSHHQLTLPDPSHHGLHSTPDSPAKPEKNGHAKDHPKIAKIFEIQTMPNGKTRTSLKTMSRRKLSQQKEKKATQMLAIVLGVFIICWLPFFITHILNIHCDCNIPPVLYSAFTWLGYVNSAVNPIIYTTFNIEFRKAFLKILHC

In the case of `CC(C)CC(=O)O`, the Potency entry in experiment [1], in experiment [2], in experiment [3], in experiment [4], in [5] and in experiment [6] was “inactive” throughout. The Potency result in experiment [7], in experiment [8], in experiment [9], in experiment [10], in experiment [11] and in experiment [12] was “inactive” in each case. Further, the Potency entry in [13], in experiment [14], in experiment [15], in experiment [16], in experiment [17] and in experiment [18] was “inactive” each time. The Potency entry in experiment [19] is “inactive”.
Take `C=CC(=O)CC`: the Potency entry in experiment [1], in experiment [2], in experiment [3], in experiment [4], in experiment [5] and in [6] was “inactive” in each case. In addition, the Potency entry in experiment [7], in [8], in [9], in experiment [10], in experiment [11] and in [12] was “inactive” throughout. Moreover, the Potency result in [13], in experiment [14], in [15], in [16], in experiment [18] and in experiment [20] was “inactive” each time. In addition, the Potency entry in experiment [19] was “inactive”.
As for `COc1ccc(C(=O)c2cccc(O)c2)c(OC)c1`, the Potency entry in experiment [1], in experiment [2], in experiment [3], in [4], in experiment [5] and in experiment [6] was “inactive” throughout. In addition, the Potency entry in [7], in experiment [8], in [9], in experiment [10], in [11] and in experiment [12] was “inactive” in each case. The Potency result in experiment [13], in experiment [14], in [15], in experiment [16], in experiment [17] and in experiment [20] was “inactive” throughout. Further, in experiment [19], the Potency entry is “inactive”.
Consider `CC(C)(c1ccccc1)c1ccc(Nc2ccc(C(C)(C)c3ccccc3)cc2)cc1`, for which the Potency result in experiment [1], in [2], in experiment [3], in [4], in experiment [5] and in experiment [6] was “inactive” throughout. In addition, the Potency result in experiment [7], in experiment [8], in experiment [9], in experiment [10], in experiment [11] and in [12] was “inactive” throughout. Moreover, the Potency result in experiment [13], in experiment [14], in experiment [15], in [16], in experiment [18] and in experiment [20] was “inactive” throughout. The Potency entry in experiment [19] is “inactive”.
For the compound `O=C1NCCN1CCO`, the Potency result in [1], in [2], in experiment [3], in experiment [4], in experiment [5] and in [6] was “inactive” throughout. Further, the Potency result in experiment [7], in experiment [8], in experiment [9], in experiment [10], in experiment [11] and in experiment [12] was “inactive” throughout. The Potency entry in experiment [13], in experiment [14], in [15], in experiment [16], in [18] and in [20] was “inactive” in each case. In addition, the Potency entry in experiment [19] is “inactive”.
As to `COCCOCCOCCOCCO`, the Potency result in experiment [1], in [2], in [3], in experiment [4], in experiment [5] and in experiment [6] was “inactive” in each case. The Potency result in experiment [7], in experiment [8], in experiment [9], in experiment [10], in experiment [11] and in [12] was “inactive” throughout. The Potency result in experiment [13], in [14], in experiment [15], in [16], in [17] and in experiment [20] was “inactive” throughout. The Potency entry in [19] is “inactive”.
For the compound `COC(=O)c1c(Cl)c(Cl)c(C(=O)OC)c(Cl)c1Cl`, the Potency entry in experiment [1], in experiment [3], in [4], in [5], in [6] and in experiment [7] was “inactive” each time. Also, the Potency result in [8], in [9], in experiment [10], in experiment [11], in experiment [12] and in experiment [13] was “inactive” each time. Also, the Potency entry in [14], in experiment [15], in experiment [16], in [17], in experiment [20] and in [19] was “inactive” each time. For the same compound, the Potency in [2] was 30.6 µM (active).
Take `COCC(C)OC(C)=O` (stereo unspecified): the Potency entry in experiment [1], in experiment [2], in experiment [3], in experiment [4], in experiment [5] and in [6] was “inactive” each time. In addition, the Potency entry in experiment [7], in experiment [8], in [9], in experiment [10], in experiment [11] and in [12] was “inactive” in each case. Moreover, the Potency result in experiment [13], in [14], in [15], in experiment [16], in [18] and in experiment [20] was “inactive” throughout.
